Results taken from PubChem BioAssay (NCATS).
Inconclusive results are not listed. Entries that show only a call come without a potency. The source made the active and inactive calls. Unless noted, calls follow the shape of the dose curve; as a rule, active = well fitted curve in the direction sought with a large enough effect; inconclusive = small, poorly fitted or top-dose-only effect, or another doubt; inactive = no such curve, though single readings can be large; an effect the other way counts as inactive or inconclusive.

Legend:
[1] = biological target: Glutathione peroxidase 1 (Homo sapiens) (UniProt P07203); experiment: Primary qHTS Assay for Inhibitors of Recombinant Selenoprotein Glutathione Peroxidase 1 (GPX1) (AID 1845191); also: nearly all actives have a fitted effect of over 65% in size
Chain of Glutathione peroxidase 1 (Homo sapiens) (P07203 whole entry, looked up): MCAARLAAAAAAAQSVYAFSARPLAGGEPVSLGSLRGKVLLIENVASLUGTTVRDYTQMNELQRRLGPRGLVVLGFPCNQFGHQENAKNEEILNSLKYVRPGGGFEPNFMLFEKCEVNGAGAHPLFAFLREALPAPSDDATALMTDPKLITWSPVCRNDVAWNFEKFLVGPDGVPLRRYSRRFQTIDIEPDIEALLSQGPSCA
In short: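 GR-coupled assay: compounds preincubated 30 min at room temperature with GPX1, then reaction started with CHP; final 10 nM GPX1, 1 mM GSH, 0.5 mM CHP, 0.5 mM NADPH, 100 nM GR, 0.01% BSA, pH 7.5 Tris buffer. NADPH fluorescence (340/450 nm) read at 0 and 15 min.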

[2] = biological target: Phospholipid hydroperoxide glutathione peroxidase GPX4 (Homo sapiens) (UniProt P36969); experiment: Primary qHTS Assay for Inhibitors of Recombinant Selenoprotein Glutathione Peroxidase 4 (GPX4) (AID 1845192); also: nearly all actives have a fitted effect of over 65% in size; as to activity change, negative = inhibition: series mostly up to about 50 µM
Chain of Phospholipid hydroperoxide glutathione peroxidase GPX4 (Homo sapiens) (P36969 whole entry, looked up): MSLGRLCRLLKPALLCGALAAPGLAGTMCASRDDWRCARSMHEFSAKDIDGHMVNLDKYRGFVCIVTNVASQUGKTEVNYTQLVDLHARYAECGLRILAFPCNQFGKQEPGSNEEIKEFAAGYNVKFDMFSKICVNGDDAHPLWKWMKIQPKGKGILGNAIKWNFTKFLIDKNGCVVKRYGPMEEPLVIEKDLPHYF
In short: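 GR-coupled assay: recombinant GPX4 preincubated 30 min with compound at room temperature; final 200 nM GPX4, 1 mM GSH, 0.5 mM cumene hydroperoxide, 0.5 mM NADPH, 100 nM GR, 0.01% BSA, pH 7.5 Tris. NADPH fluorescence (340/450 nm) read at 0 and 15 min.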

[3] = biological target: Luciferin 4-monooxygenase (Photinus pyralis) (UniProt P08659); experiment: Primary firefly luciferase (FLuc) qHTS assay for identification of artifact compounds. (AID 1845220); also: nearly all actives have a fitted effect of over 60% in size; also: potency is read from the fitted curve at half-maximal effect; as to activity change, negative = inhibition: series mostly up to about 54 µM
In short: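 Titrated compounds were incubated 15 min at RT, protected from light, with luciferin and ATP at 10 uM; reaction started with 10 nM FLuc, luminescence imaged at 5 min, and concentration-response fitted by Hill equation.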

[4] = Primary fluorescence-based thiol-reactive (MSTI) qHTS assay for identification of artifact compounds. (AID 1845221); also: nearly all actives have a fitted effect of over 65% in size; also: potency is read from the fitted curve at half-maximal effect;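 as to activity change, negative = thiol reactive: series mostly up to about 54 µM; thiol-reactive compounds lower the probe fluorescence signal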
In short: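 One-hour, room-temperature, dark incubation of compound with 4 uM MSTI in PBS (pH 7.4, 2% DMSO) precedes a fluorescence read at 525 nm excitation, 598 nm emission; Hill-equation fitting yields concentration-response values.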

[5] = Primary redox qHTS assay for identification of artifact compounds. (AID 1845223)
In short: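 Amplex Red (25 uM) and HRP (250 mU/mL) in HBSS, with compounds for 15 min, then 250 uM DTT for 30 min, room temperature, dark. Fluorescence 525/598 nm read; normalized to DMSO and 10 uM DA3003; Hill fit.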

[6] = tested on: Nanoluciferase (engineered Oplophorus gracilirostris luciferase); experiment: Primary Nanoluciferase (NLuc) qHTS assay for identification of artifact compounds. (AID 1845222);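 also: NLuc secreted into diluted conditioned medium of S16 cells; series mostly up to about 54 µM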
In short: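 qHTS format, against NLuc in S16 cell-conditioned medium. Nano-Glo substrate 1:100 was added after 15 min at room temperature. Luminescence was taken after a further 5 min.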

[7] = qHTS drug screen for cell cycle checkpoint inhibitors in PARPi-resistant BRCA-mutant ovarian cancer cell lines. (AID 1963452; calls by dose curve); conditions: PEO1/OlaR viability, CellTiter-Glo luminescence, 96 h, stronger effect = lower value
In short: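 PEO1, PEO4 and PEO1/OlaR ovarian cancer cells, 600 per well, exposed 96 h at 37C to a dilution series. Viability read by CellTiter-Glo luminescence, normalized to DMSO and empty wells; activity summarized as Z-AUC.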

C=C1CCC2C(C)(C)C(O)CCC2(C)C1CCC(C)CCOC(=O)CCC(=O)O (configuration not stated)
Potency [1]: inactive
Potency [2]: inactive
Potency [3]: inactive
Potency [4]: inactive
Potency [5]: inactive

CC(=C/C(=O)O)/C=C/[C@]1(O)[C@@]2(C)CO[C@]1(C)C[C@H](O[C@@H]1O[C@H](CO)[C@@H](O)[C@H](O)[C@H]1O)C2
Potency [1]: inactive
Potency [2]: inactive
Potency [3]: inactive
Potency [4]: 9.22 µM (active)
Potency [5]: inactive

CC1CCC2(C(=O)OC3OC(COC4OC(CO)C(O)C(O)C4O)C(O)C(O)C3O)CCC3(C)C(=CCC4C5(C)CCC(O)C(C)(C(=O)O)C5CCC43C)C2C1(C)O (configuration not stated)
Potency [1]: inactive
Potency [2]: inactive
activity change, negative = inhibition [3]: -4.02% [at 11.6 µM] (inactive)
activity change, negative = thiol reactive [4]: 18.5% [at 11.5 µM] (inactive)
redox activity (% of DA3003) [5]: 2.59% [at 11.5 µM] (inactive)

O=C(c1ccc(NS(=O)(=O)c2cccc3cccnc23)cc1)N1CCN(CC2CC2)CC1
Potency [1]: inactive
Potency [2]: inactive
Potency [3]: inactive
Potency [4]: inactive
Potency [6]: inactive
Potency [5]: inactive
Z-AUC [7]: -0.157 (inactive)
Z-AUC ([7]; measured here: PEO1 parental Z-AUC): -0.299
Z-AUC ([7]; measured here: PEO4 Z-AUC): -0.11

COc1cc(/C=C/C(=O)O[C@H]2[C@H](O)[C@@H](CO)O[C@@]2(CO)O[C@H]2O[C@H](COC(=O)c3ccc(O)cc3)[C@@H](O)[C@H](O)[C@H]2O)cc(OC)c1OC
Potency [1]: inactive
Potency [2]: inactive
Potency [3]: inactive
Potency [4]: inactive
Potency [5]: inactive

C=C1C2(CCC(=O)OC2(C)C)CC(OC(=O)/C(C)=C/C)C2(C)C13OC14C(=O)OC(C)(C(=O)C12C(=O)OC4C)C3OC(C)=O (configuration not stated)
Potency [1]: inactive
Potency [2]: inactive
Potency [3]: inactive
Potency [4]: inactive
Potency [5]: inactive

C=C1C(=O)OC2/C=C(\C)CC/C=C(\C(=O)O)CC/C=C(\C)CCC12 (configuration not stated)
Potency [1]: inactive
Potency [2]: inactive
Potency [3]: inactive
Potency [4]: inactive
Potency [5]: inactive

CCOC(=O)N1CCC(NCCNC(=O)c2ccccc2C)CC1
Potency [1]: inactive
Potency [2]: inactive
Potency [3]: inactive
Potency [6]: inactive

N#Cc1ccc2[nH]c(O)c(-c3ccc(CN4CCOCC4)cn3)c2c1
Potency [1]: inactive
Potency [2]: inactive
Potency [3]: inactive
Potency [6]: inactive
Potency [5]: inactive

O=C(O)CCc1cc2ccoc2cc1O[C@@H]1O[C@H](CO[C@@H]2OC[C@](O)(CO)[C@H]2O)[C@@H](O)[C@H](O)[C@H]1O
Potency [1]: inactive
Potency [2]: inactive
Potency [3]: inactive
Potency [6]: inactive
Potency [5]: inactive

CC1CCC23COC(=O)C2=CC(O)CC3C1(C)CCC1=CC(=O)OC1O (configuration not stated)
Potency [1]: inactive
Potency [2]: inactive
Potency [3]: inactive
Potency [6]: inactive

CC(/C=C/C1(O)C(C)(C)CC(O)CC1(C)O)OC1OC(CO)C(O)C(O)C1O (configuration not stated)
Potency [1]: inactive
Potency [2]: inactive
Potency [3]: inactive
Potency [6]: inactive
Potency [5]: inactive

COc1ccc2c(c1)OC[C@]1(O)c3cc4c(cc3O[C@H]21)OCO4
Potency [1]: inactive
Potency [2]: inactive
Potency [3]: inactive
Potency [6]: inactive

C[C@@H]1O[C@@H](O[C@H]2[C@H](O[C@H]3[C@H](O[C@H]4CC[C@@]5(C)C(CC[C@]6(C)C5CC=C5[C@@H]7CC(C)(C(=O)O)C[C@@H](O)[C@]7(C)CC[C@]56C)[C@@]4(C)CO)O[C@H](C(=O)O)[C@@H](O)[C@@H]3O)O[C@H](CO)[C@H](O)[C@@H]2O)[C@H](O)[C@H](O)[C@H]1O (some centres not stated)
Potency [1]: inactive
Potency [2]: inactive
activity change, negative = inhibition [3]: 0.24% [at 11.6 µM] (inactive)
activity, negative = inhibition [6]: -2.21% [at 11.6 µM] (inactive)

O=C(/C=C/c1ccc(O)cc1)OCC1=CC2OC(=O)C3=CO[C@@H](O[C@@H]4O[C@H](CO)[C@@H](O)[C@H](O)[C@H]4O)[C@H]1[C@@H]32 (some centres not stated)
Potency [1]: inactive
Potency [2]: inactive
Potency [3]: inactive
Potency [4]: inactive
Potency [5]: inactive

O=c1c2ccccc2nc2n1CCC2O (configuration not stated)
Potency [1]: inactive
Potency [2]: inactive
Potency [3]: inactive
Potency [6]: inactive

C/C=C(\C)C(=O)O[C@H]1[C@@H](O[C@]2(COC(=O)CC(C)C)O[C@H](COC(=O)C(C)C)[C@@H](OC(C)=O)[C@@H]2O)O[C@H](COC(C)=O)[C@@H](O)[C@@H]1O
Potency [1]: inactive
Potency [2]: inactive
Potency [3]: 4.46 µM (active)
Potency [6]: inactive

CNC(=O)COC(=O)NCCC1CCN(c2cccc(C)n2)CC1
Potency [1]: inactive
Potency [2]: inactive
Potency [3]: inactive
Potency [6]: inactive
Potency [5]: inactive

CC(=O)NC(C(=O)OC1CCC(C)(C)C2CC=C3C(=O)OCC3(O)C12C)C(C)C (configuration not stated)
Potency [1]: inactive
Potency [2]: inactive
Potency [3]: inactive
Potency [6]: inactive
Potency [5]: inactive

O=C(O[C@H]1[C@@H]2C=CO[C@@H](O[C@@H]3O[C@H](CO)[C@@H](O)[C@H](O)[C@H]3O)[C@@H]2[C@@]2(CO)O[C@@H]12)c1ccc(O)cc1
Potency [1]: inactive
Potency [2]: inactive
Potency [3]: inactive
Potency [6]: inactive

CC1(CCC(=O)O)C(=O)C=CC23CC4CC(OC4(C)C2O)C13 (configuration not stated)
Potency [1]: inactive
Potency [2]: inactive
Potency [3]: inactive
Potency [6]: inactive
Potency [5]: inactive

CC(O)(CC(=O)O)CC(=O)O[C@@H]1[C@@H](O)[C@H](OCCc2ccccc2)O[C@H](CO)[C@H]1O (some centres not stated)
Potency [1]: inactive
Potency [2]: inactive
Potency [3]: inactive
Potency [6]: inactive
Potency [5]: inactive
